Only some compounds are listed: those with a hit (about 3.9% of all), similar ones and a draw of the others.
BoNT-F LC inh – BoNT F light chain protease inhibition; Multiplex microsphere protease cleavage assay, flow cytometry; inhibition, % at 10 µM; hit rate 0.22% among 360,000; in the data active = inhibition above about 35%, passing the limit was not always enough; also: plate controls were buffer without enzyme for full effect and enzyme alone for no effect
Anthrax LF inh2 – blocks Bacillus anthracis lethal factor protease; AID 588501; hit rate 0.12% among 360,000; inhibition, % at 10 µM; P15917; multiplex microsphere protease cleavage assay, LF; also: plate controls were buffer without enzyme for full effect and enzyme alone for no effect
Target sequence (P15917 whole entry, looked up): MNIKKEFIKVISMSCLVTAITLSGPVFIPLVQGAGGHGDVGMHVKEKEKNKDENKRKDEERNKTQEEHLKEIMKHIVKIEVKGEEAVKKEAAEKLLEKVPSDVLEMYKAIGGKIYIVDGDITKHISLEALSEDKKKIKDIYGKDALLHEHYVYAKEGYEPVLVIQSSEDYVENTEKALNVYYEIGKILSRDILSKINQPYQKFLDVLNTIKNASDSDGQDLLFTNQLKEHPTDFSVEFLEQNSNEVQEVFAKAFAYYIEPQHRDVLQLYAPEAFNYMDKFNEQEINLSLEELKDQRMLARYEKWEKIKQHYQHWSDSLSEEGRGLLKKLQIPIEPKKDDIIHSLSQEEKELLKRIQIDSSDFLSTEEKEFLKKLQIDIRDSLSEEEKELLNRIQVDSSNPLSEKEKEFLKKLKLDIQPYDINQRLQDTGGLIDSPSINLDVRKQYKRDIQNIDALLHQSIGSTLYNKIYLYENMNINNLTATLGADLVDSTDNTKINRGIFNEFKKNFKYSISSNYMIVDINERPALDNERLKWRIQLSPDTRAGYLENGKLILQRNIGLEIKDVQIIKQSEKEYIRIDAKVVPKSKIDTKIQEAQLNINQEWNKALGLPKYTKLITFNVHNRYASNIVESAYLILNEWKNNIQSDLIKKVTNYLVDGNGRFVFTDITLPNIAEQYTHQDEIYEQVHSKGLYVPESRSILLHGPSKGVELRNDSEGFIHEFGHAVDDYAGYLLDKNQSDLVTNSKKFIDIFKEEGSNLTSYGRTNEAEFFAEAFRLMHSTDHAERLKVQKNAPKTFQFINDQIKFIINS
BoNT-A LC inh2 – inhibitors of Botulinum neurotoxin A light chain protease; multiplex microsphere protease substrate cleavage, flow cytometry; inhibition, % at 10 µM; hit rate 0.17% among 360,000; also: plate controls were buffer without enzyme for full effect and enzyme alone for no effect
3CLpro inhibitor – SARS-CoV 3CLpro protease inhibition; hit rate 0.14% among 290,000; recombinant SARS-CoV 3CLpro, quenched FRET peptide cleavage; P0C6X7; inhibition, % at 6 µM; in the data active = inhibition above about 12%
CCHF vOTU inh-1 – blocks the CCHF virus ovarian tumor domain protease; CCHFV vOTU protease, Pep-AMC fluorescence; hit rate 0.55% among 370,000; inhibition, % at 11.5 µM; AID 651958; in the data active = inhibition above about 30%; also: 0% = vehicle wells with enzyme and 100% = no enzyme wells
Bead autofluor – compound fluorescence in toxin protease inhibitor counterscreen | hit rate 3.1% among 360,000 | compound autofluorescence counterscreen, microsphere flow cytometry; hits give high values | fluorescence intensity (test concentration not listed); in the data active = fluorescence intensity above about 16000
CCHF vOTU inh-2 – CCHFV vOTU protease inhibition, confirmation. shares compounds with CCHF vOTU inh-1. Recombinant CCHFV vOTU, Pep-AMC fluorescence. inhibition, % at 11.5 µM. hit rate 17% among 1,900. AID 686976; in the data active = inhibition above about 30%
Numbers without * were called inactive; . = no result shown. Rule as the data show it, unless noted: active = inhibition above about 30%; inconclusive = no clear call, values can overlap the other calls; inactive = below that.

SMILES | BoNT-F LC inh | Anthrax LF inh2 | BoNT-A LC inh2 | 3CLpro inhibitor | CCHF vOTU inh-1 | Bead autofluor | CCHF vOTU inh-2
CC1CCN(c2nc3ccccc3nc2C(C#N)C(=O)OC2CCCCC2)CC1 (centres undefined) | 16 | 7 | 10 | -3 | . | 10980 | .
CCCCOCCCNC(=O)C[C@@H]1C(=O)N2CCCC3=C2[C@@]1(C(=O)OC)CCCC3 | . | . | . | . | -3 | . | .
CCCCc1nnc(NC(=O)C2=COCCO2)s1 | -7 | -2 | 0 | -1 | 33* | 5961 | -17
CCc1cc(C(=O)O)c(NC(=O)/C=C/c2ccc(OC)c(OC)c2)s1 | -3 | -3 | 0 | 6 | 33* | 4100 | 9
COC(=O)c1cc(-c2ccc(C(C)(C)C)cc2)c(=O)n2c1CCC2 | . | . | . | . | 3 | . | .
CCN(CC)CCCN(Cc1cc2cc3c(cc2[nH]c1=O)OCO3)C(=O)Nc1ccccc1OC | 7 | -3 | 0 | 4 | -15 | 2903 | .
Oc1ccc(NCc2cccs2)cc1 | -1 | -14 | -3 | 0 | 88* | 3738 | -5
COc1ccc(-c2c(-c3ccccc3)c(C(=O)C(=O)NCCCN(C)C)n3ccc4cc(OC)c(OC)cc4c23)cc1OC | -12 | -14 | 0 | 0 | 33* | 2730 | -4
CCCC[C@H]1C2CC(OC(=O)Nc3ccccc3)C(C2)[C@H]2CCCCN21 (some centres undefined) | . | . | . | . | -3 | . | .
CC(=O)CC[C@H]1CC[C@]2(CCCN(S(=O)(=O)c3ccccc3)C2)O1 | . | . | . | . | 1 | . | .
COCCn1c(=NC(=O)c2ccc3c(c2)OCO3)c(C#N)cc2c(=O)n3cccc(C)c3nc21 | . | . | . | -1 | . | . | .
C=CC[C@@H](CC(=O)N(CCO)Cc1ccccc1)C(=O)N[C@@H](COC(=O)[C@H](CC=C)CC(=O)OC(C)(C)C)Cc1c[nH]c2ccccc12 | -2 | -2 | 0 | . | 39* | 3289 | 15
C=C(C)/C=C1/C(Cc2ccccc2)N(CC2CC2)C(=N)N1C(=O)OCc1ccccc1 (centres undefined) | . | . | . | . | 6 | . | .
CN1CCC/C1=C/C=C1\SC(=S)NC1=O | -10 | -2 | 0 | -9 | 40* | 2263 | 33*
CC(C)C[C@H]1COc2cc(Br)ccc2S(=O)(=O)N1Cc1cn(CCC2OCCCO2)nn1 | . | . | . | . | -3 | . | .
O=C(O)c1cc(O)c2c(c1)[C@@H]([C@H]1c3cc(C(=O)O)cc(O)c3C(=O)c3c(O[C@@H]4O[C@H](CO)[C@@H](O)[C@H](O)[C@H]4O)cccc31)c1cccc(OC3O[C@H](CO)[C@@H](O)[C@H](O)[C@H]3O)c1C2=O (some centres undefined) | 22 | -7 | -4 | . | 73* | 4822 | 33*
COc1cccc(C(c2c(C)[nH]n(-c3ccccc3)c2=O)c2c(C)[nH]n(-c3ccccc3)c2=O)c1OC | 1 | -1 | 1 | 2 | 56* | 1974 | -8
O=C(Nc1cccc(OC(F)(F)F)c1)C1Cc2c(-c3ccccc3Oc3ccccc3)ccnc2O1 (centres undefined) | -6 | -5 | -1 | . | 30* | 4142 | -5
Cn1nc(-c2ccccn2)nc2c(=O)n(C)c(=O)nc1-2 | 10 | 6 | 1 | 16* | 102* | 3666 | 104*
CCC(=O)NC(c1cccs1)c1cc([N+](=O)[O-])c2cccnc2c1O (centres undefined) | -13 | -2 | -3 | -2 | 38* | 2560 | 33*
O=C1C(Cl)=C(Nc2ccc3cn[nH]c3c2)C(=O)c2ccccc21 | -81 | -21 | -4 | 6 | 87* | 2461 | 80*
O=C1C(Cl)=C(NCCCO)C(=O)c2ccccc21 | 15 | 2 | 1 | 3 | 45* | 2142 | 48*
COC(=O)[C@H](CC(C)C)N1Cc2nnn(CC3CCCCC3)c2-c2ccccc2S1(=O)=O | . | . | . | . | 6 | . | .
CCCCNC1=CC(=O)C(=O)c2ccccc21 | 2 | 1 | 0 | 4 | 35* | 4530 | 68*
C=CCN1C(=O)c2ccc(C(=O)OCC(=O)Nc3ccccc3OC)cc2C1=O | -13 | 0 | -1 | . | 32* | 4524 | -23
SMILES | BoNT-F LC inh | Anthrax LF inh2 | BoNT-A LC inh2 | 3CLpro inhibitor | CCHF vOTU inh-1 | Bead autofluor | CCHF vOTU inh-2
CC(CC(=O)c1ccccc1)=NCCCN=C(C)CC(=O)c1ccccc1 | 6 | -2 | 0 | . | 35* | 4125 | 2
CCOC(=O)C(C(=O)OCC)c1cc(Br)c2noc3c2c1C(=O)c1ccccc1-3 | -6 | 58* | 68* | -3 | 35* | 3932 | 11
Cc1nc2ccc(NC(=O)c3ccc(F)cc3Cl)cc2c(=O)[nH]1 | . | . | . | . | -1 | . | .
C=CCOc1ccc(C(c2c(C(=O)O)[nH]c3ccccc23)c2c(C(=O)O)[nH]c3ccccc23)cc1 | 13 | 3 | -1 | 5 | 51* | 4003 | -2
Cc1ccc(-n2c(SCC(=O)Nc3cccc4ccccc34)nnc2-c2cccs2)cc1 | . | . | . | . | 4 | . | .
COc1ccc(C2C(C(=O)N3CCCC3)c3cc(OC)c(OC)cc3C(=O)N2C)cc1OC (centres undefined) | -3 | 0 | 1 | -4 | 31* | 9493 | -23
